This is a sample that favours compounds with a hit; in the whole collection about 12% have one here.
PI5P4K alpha inh – qHTS for Inhibitors of phosphatidylinositol 5-phosphate 4-kinase (PI5P4K); Phosphatidylinositol 5-phosphate 4-kinase type-2 alpha (Homo sapiens), P48426; PI5P4Kalpha enzyme, ADP-Glo luminescence, 60 min; hits give low values; max response, %; 1.2% of 330,000 active; AID 652105, 2013; active = max response of -50% or lower; inconclusive = between -30% and -50%; inactive = -30% or higher; note: value at the top dose of about 77 µM; % is set by controls: 0 for no effect and ±100 for the full control effect
Target sequence (P48426 whole entry, looked up): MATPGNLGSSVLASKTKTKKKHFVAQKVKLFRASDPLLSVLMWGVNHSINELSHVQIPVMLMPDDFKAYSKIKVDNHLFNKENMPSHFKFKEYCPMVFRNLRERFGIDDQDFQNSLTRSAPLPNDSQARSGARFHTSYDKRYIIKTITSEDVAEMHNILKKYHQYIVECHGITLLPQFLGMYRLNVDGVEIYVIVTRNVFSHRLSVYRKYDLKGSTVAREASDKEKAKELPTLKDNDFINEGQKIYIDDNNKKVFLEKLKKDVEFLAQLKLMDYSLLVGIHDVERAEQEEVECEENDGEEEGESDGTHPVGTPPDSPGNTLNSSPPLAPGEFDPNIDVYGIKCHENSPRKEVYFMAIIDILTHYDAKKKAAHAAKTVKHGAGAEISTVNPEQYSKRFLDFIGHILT
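Controls without substrate or without enzyme flank wells where PI5P4Kalpha converts substrate using 5 microM ATP (final). Incubation lasts 60 minutes at room temperature; ADP formed is read by ADP-Glo luminescence.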
JMJD2A Tudor inh – qHTS Assay for Inhibitors of JMJD2A-Tudor Domain; Potency, µM (top dose mostly 114 µM), for the others: top-dose activity change, negative = inhibition, most hits filed as inhibitors; AlphaScreen JMJD2A-Tudor / H3K4me3 peptide binding; Lysine-specific demethylase 4A (Homo sapiens), O75164; AID 504339, 2011; 4.4% of 390,000 active; note: potency is the fitted concentration of half-maximal effect; % is set by controls: 0 for no effect and ±100 for the full control effect; nearly all actives have a fitted effect of over 50% in size
G9a inh-1 – qHTS Assay for Inhibitors of Histone Lysine Methyltransferase G9a; G9a H3K9 monomethylation, AlphaScreen, 2 h; Potency, µM (doses to about 102 µM), for inactives: at the top dose activity, negative = inhibition, actives largely listed as inhibitors; 8.8% of 350,000 active; note: potency is the fitted concentration of half-maximal effect; % is set by controls: 0 for no effect and ±100 for the full control effect; nearly all actives have a fitted effect of over 75% in size
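Using a bead-based AlphaScreen, monomethylated H3K9 product from 2 h room-temperature reactions (G9a 20 nM, peptide 500 nM, SAM 20 uM) was detected with 0.5 ug/mL rabbit anti-H3K9me1 antibody.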
PLK1 PBD block – qHTS for Inhibitors of PLK1-PDB (polo-like kinase 1 - polo-box domain): Primary Screen; Plk1 PBD binding of FITC phosphopeptide, fluorescence polarization; 2.8% of 360,000 active; Serine/threonine-protein kinase PLK1 (Homo sapiens), P53350; Potency, µM, without a hit: max response, negative = inhibition, actives largely listed as inhibitors; note: potency is the fitted concentration of half-maximal effect; series mostly up to about 57 µM; % is set by controls: 0 for no effect and ±100 for the full control effect; nearly all actives have a fitted effect of over 65% in size
HP1b chromo inh – HTS for Inhibitors of HP1-beta Chromodomain Interactions with Methylated Histone Tails; AlphaScreen HP1-beta / biotin-H3K9me3 peptide binding; 0.56% of 390,000 active; Potency, µM (series often up to 114 µM), for inactives: at the highest dose activity change, negative = inhibition, hits mostly inhibitors; note: potency is the fitted concentration of half-maximal effect; nearly all actives have a fitted effect of over 70% in size
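Compound inhibition of the preformed complex between 50 nM HP1-beta and 50 nM biotinylated H3K9me3 peptide was read by AlphaScreen. Buffer was PBS pH 7.4 with 0.01% Tween-20. Incubations ran 30 min at room temperature, with 10 ug/mL donor/acceptor beads.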
BAZ2B inh – qHTS Assay for Inhibitors of BAZ2B; Bromodomain adjacent to zinc finger domain protein 2B (Homo sapiens), Q9UIF8; AlphaScreen BAZ2B-H3K14Ac peptide displacement; Potency, µM (titrated, usually from 114 µM), for the others: at the highest dose activity change, negative = inhibition, most hits filed as inhibitors; 4.4% of 360,000 active; AID 504333, 2011; note: potency is the fitted concentration of half-maximal effect; % is set by controls: 0 for no effect and ±100 for the full control effect; nearly all actives have a fitted effect of over 60% in size
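Complex of BAZ2B and biotin-H3K14Ac (50 nM apiece) forms over 30 min at RT, then faces library compounds up to 110 uM for another 30 min; AlphaScreen beads added, 20 min dark incubation, luminescence read.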
G9a inh-2 – qHTS Assay for Inhibitors of Histone Lysine Methyltransferase G9a: Hit Confirmation. Potency, µM, hits mostly inhibitors. 89% of 370 active. G9a H3K9 monomethylation, AlphaScreen, 2 h. shares compounds with JMJD2A Tudor inh. AID 588344, 2011; note: potency is the fitted concentration of half-maximal effect; nearly all actives have a fitted effect of over 65% in size
Starred values were filed as active, the others as inactive; ? = inconclusive; · = no result given; [ ] = another dose, or the depositor's remark. Unless noted, calls come from the whole dose curve; as a rule, active = well fitted curve in the direction sought with a large enough effect; inconclusive = small, poorly fitted or top-dose-only effect, or another doubt; inactive = no such curve, though single readings can be large; an effect the other way counts as inactive or inconclusive.

SMILES	PI5P4K alpha inh	JMJD2A Tudor inh	G9a inh-1	PLK1 PBD block	HP1b chromo inh	BAZ2B inh	G9a inh-2
CCN(CC)c1ccc(NC(=O)COC(=O)CCC(=O)c2ccc(F)cc2)cc1	7	-35%	1.6µM*	-7%	-21%	?	1.6*
O=C(OCc1ccccc1)c1cccnc1	·	·	1.4µM*	·	·	·	2.6*
CCOC(=O)C1CCN(C(=O)Cc2cccc3ccccc23)CC1	-8	2%	?	0%	24%	12%	18*
c1ccc(CNc2ncnc3nc(N4CCOCC4)[nH]c23)cc1	·	-13%	·	·	33%	·	·
COC(=O)c1c(-c2cccs2)csc1NC(=O)COc1ccc(C(C)C)cc1	·	-24%	2.2µM*	·	?	-11%	8.1*
CN1Cc2sc(N)c(C#N)c2CC1(C)C	1	-28%[11.4 µM]	-5%[2.33 µM]	?	-4%	-38%	·
CCN1c2ccccc2NC2N=C(OC)C(c3ccccc3)C21 (stereo not drawn)	·	50µM*	?	-14%	?	45µM*	11*
CC(=O)c1cc2c(cc1NC(=O)CCCC(=O)O)OCO2	-5	-3%	-4%	-5%	36%	9%	·
Cn1nnnc1SCC(=O)Nc1ccc(Br)cc1Cl	2	9%	2µM*	-2%	43%	-24%	?
CCCNC(=O)c1ccc2c(=O)n3c(-c4ccc(C)cc4)csc3nc2c1	-7	22µM*	?	?	-25%	7.1µM*	0.56*
CCOc1ccc(CNc2ccc(N3CCCC3)cc2)cc1	·	63µM*	?	?	-30%	18µM*	0.89*
CC1CN(C(=O)CCC(=O)NCc2ccc(F)cc2)c2cc(Cl)ccc2O1 (stereo not drawn)	·	-14%	-20%[59 µM]	·	1%	-19%	·
Cc1cccc(NC(c2ccc(C)s2)c2ccc3ccc(C)nc3c2O)n1 (stereo not drawn)	?	-4%	1.8µM*	?	-2%	8%	0.4*
Cc1ccc(C)c(N2CCN(CCCNC(=O)C3COc4ccccc4C3)CC2)c1 (stereo not drawn)	·	-32%	12%[59 µM]	·	11%[57 µM]	-27%	·
CCCC(=O)Nc1nnc(-c2cccc(OCC)c2)s1	-1	-11%	21%	-8%	12%	-2%	·
CO[C@H]1C[C@@H]2CC[C@@H](C)[C@@](O)(O2)C(=O)C(=O)N2CCCC[C@H]2C(=O)O[C@H]([C@H](C)C[C@@H]2CC[C@@H](O)[C@H](OC)C2)CC(=O)[C@H](C)/C=C(\C)[C@@H](O)[C@@H](OC)C(=O)[C@H](C)C[C@H](C)/C=C/C=C/C=C/1C	·	·	-18%[12.7 µM]	·	·	·	·
COc1ccc(-n2cc(-c3ccccc3)[nH]c2=S)c(OC)c1	-14	?	?	2%	-1%	?	·
COC(=O)[C@H](C)N(Cc1ccc(Cl)c(Cl)c1)S(=O)(=O)CCNC1CCCC1	11	-17%	·	-1%	21%	·	·
CCOC(=O)N1CCc2c(sc(NCc3cccs3)c2C(=O)Nc2cc(Cl)ccc2OC)C1	·	?	1.1µM*	·	19%	-24%	2.3*
CCOc1ccc(S(=O)(=O)N2CCN(c3ccc(C)cc3C)CC2)c2ccccc12	·	3%	6%[59 µM]	·	43%	-15%	·
CCC(CC)c1nnc(NC(=O)Cc2c[nH]c3ccccc23)s1	6	·	·	2%	·	·	·

Assay outcomes deposited in PubChem BioAssay by National Center for Advancing Translational Sciences (NCATS).
